Assay [1] is described as follows: AP1 Signaling Pathway (AID 357).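 Also: ME-180 reporter cells stimulated with EGF at its EC50 level; % is scaled to controls: 0 for no effect and ±100 for the full control effect.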 The following applies: ME-180 AP-1-bla reporter, EGF-induced, beta-lactamase ratio, 5 h; at 17.2 µM (top of the series) unless noted. The procedure, abridged:
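Cells are seeded overnight, exposed to compound titrations and an EC50 level of EGF for 5 hours at 37 °C, then loaded with CCF4 dye for 2.5 hours. Beta-lactamase activity under the AP-1 element is read as a blue/green ratio.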

Assay [2] in a line: NFAT Signaling Pathway (AID 444).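 Also: carbachol stimulus at about its EC50 of 1 µM final; % is scaled to controls: 0 for no effect and ±100 for the full control effect.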 As to conditions: Jurkat NFAT-bla M1, carbachol, beta-lactamase ratio, 5 h; at 17.2 µM (top of the series) unless noted. The procedure, abridged:
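Read-out: CCF4 FRET ratio (460 nm/530 nm) after 1 h RT dye loading, used for %activity and AC50 from titration series. Cells: Jurkat NFAT-β-lactamase/M1 line, treated with compound plus 1 uM carbachol for 5 h, 37 °C.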

The nature of assay [3]: Stat Signaling Pathway (AID 446).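 Also: ME-180 cervical cancer cells given 40 pM IL-6 alongside compound; SIE-controlled beta-lactamase reporter measured as 460/530 nm FRET emission ratio; % is scaled to controls: 0 for no effect and ±100 for the full control effect.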 The following applies: ME-180 SIE beta-lactamase reporter, IL-6 stimulated, 5 h; at 17.2 µM (top of the series) unless noted. In outline:
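Screening format detects activators and inhibitors alike: ME-180 SIE-bla cells stimulated at 40 pM IL-6 for 5 hrs with compound, then dual-emission beta-lactamase read at 405 nm excitation.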

Assay [4] concerns the target Glucocorticoid receptor (Homo sapiens) (UniProt P04150). Nature of the assay: GR-GFP Redistribution (AID 450;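 active = compounds whose dose series gives a full or clear partial fitted curve of increased nuclear translocation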; also: potency is read from the fitted curve at half-maximal effect).
Assay [5] shares this target. In words: GR-EFC Redistribution (AID 451; calls by dose curve; also: potency is read from the fitted curve at half-maximal effect). As to conditions: CHO-K1 GR-EFC translocation, beta-gal luminescence, 2 h. In outline: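 Translocation of GR-ED fusion to nuclear EA restores b-gal, read by luminescence after 1 h room-temperature detection. Engineered CHO-K1 biosensor cells, 1,000/well, exposed 2 h at 37 C to titrations up to 46 uM final.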
The target of assay [6] is Mitogen-activated protein kinase 10 (Mus musculus) (UniProt Q61831). Nature of the assay: JNK3 AlphaScreen Assay (AID 530).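 Also: kinase came from lysate of stimulated human HepG2 cells; signal reports phosphorylation of biotinylated GST-cJun 1-79 at Ser73 with 10 µM ATP; % is scaled to controls: 0 for no effect and ±100 for the full control effect.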 The procedure, abridged:
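Room-temperature AlphaScreen kinase assay; pre-activated HepG2 lysate as JNK3 source, biotin-GST-cJun(1-79) substrate, 10 uM ATP, compound 15 min preincubation.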
(In Alpha technology, singlet oxygen from a donor bead excites a nearby acceptor bead.)

Assay [7] has as its target 3',5'-cyclic-AMP phosphodiesterase 4B (Homo sapiens) (UniProt Q07343). In words: qHTS Assay for Inhibitors of PDE-IV (AID 607; active = well fitted activation curve with a large enough effect in the main read-out, with a control signal flat, not every such curve was filed as active; also: % of control where 0% means no effect). In outline:
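The readout is membrane depolarisation from a cAMP-sensing CNG channel, detected with a potential dye at ex 535/em 590. Cells were HEK293-derived (endogenous PDE-IV) at 1000 cells/well, titrated up to 22.9 uM final.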

A short description of assay [8]: qHTS Assay for Identification of Small Molecule Agonists for Thrombopoietin (TPO) Signaling Pathway (AID 917; active = well fitted curve in the direction sought with a large enough effect; an effect the other way counts as inactive or inconclusive; also: % is scaled to controls: 0 for no effect and ±100 for the full control effect). In outline:
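Murine Ba/F3 cells stably expressing human TPO receptor and a Glycoprotein IIb promoter–luciferase reporter were IL-3-starved overnight, then treated with compounds plus TPO (26 pM final, its EC50) for 24 hrs at 37 C; luminescence was read.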
(In general: Quantitative high-throughput screening tests each substance at several concentrations.)

The target of assay [9] is Pyruvate kinase (Leishmania mexicana) (UniProt Q27686). In words: qHTS Validation Assay for Inhibitors of Leishmania Mexicana Pyruvate Kinase (AID 945; active = well fitted curve in the direction sought with a large enough effect; an effect the other way counts as inactive or inconclusive;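 also: 0% = DMSO only neutral control wells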). In outline: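 LmPYK E451W 0.2 nM; 0.5 mM PEP, 0.1 mM ADP, 7 mM MgCl2, 50 mM KCl, imidazole pH 7.2, 0.01% Tween 20, 0.05% BSA; 1 h RT; PKLight luminescence; DMSO-normalized.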
Assay [10] deals with Pyruvate kinase PKM (Homo sapiens) (UniProt P14618). Nature of the assay: qHTS Assay for Activators of Human Muscle Pyruvate Kinase (AID 954; active = well fitted curve in the direction sought with a large enough effect, not every such curve was filed as active;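 also: 0% = uninhibited enzyme and -100% = no enzyme or full thiadiazolimine inhibition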). In outline:
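Reaction: 0.1 nM purified PKM2 with 0.5 mM phosphoenolpyruvate and 0.1 mM ADP, room temperature, 1 h. Readout: luciferase-based ATP luminescence after stop reagent. Activators judged against a 0.3 nM enzyme column.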

The target of assay [11] is Alpha-galactosidase A (Homo sapiens) (UniProt P06280). Nature of the assay: Counterscreen for Glucocerebrosidase Inhibitors: qHTS Assay for Human alpha-Galactosidase at pH 4.5 (AID 992; active = well fitted curve in the direction sought with a large enough effect; an effect the other way counts as inactive or inconclusive; also: 0% is about no effect). In outline: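 Concentration-response curves (0.7 nM to 77 uM final) were modeled with the Hill equation to give AC50. Reactions: 2 nM enzyme, 80 uM fluorogenic alpha-galactoside, pH 4.5 citric acid buffer, 20 min, room temperature.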
In general terms: A counterscreen serves to expose hits that act by an unwanted route or on another target.

The target in assay [12] is alpha-glucosidase (Oryza sativa, rice) (UniProt Q653V4). Nature of the assay: Counterscreen for Glucocerebrosidase Inhibitors: qHTS Assay for Rice alpha-Glucosidase at pH 5.0 (AID 997; active = well fitted curve in the direction sought with a large enough effect; an effect the other way counts as inactive or inconclusive;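 also: 0% = full activity with enzyme and -100% = basal without enzyme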). The procedure, abridged: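 Rice alpha-glucosidase (4 nM final) with 400 uM 4-methylumbelliferyl-alpha-D-glucopyranoside in citrate buffer pH 5.0, 20 min at room temperature, stopped at pH 10; fluorescence 365/440 nm, compounds 0.7 nM–77 uM, AC50 from Hill fits.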

The nature of assay [13]: Confirmation and Secondary Assay for Modulators of Hemoglobin Beta Chain Splicing at IVS2 654 locus (AID 910; active = well fitted curve in the direction sought with a large enough effect; an effect the other way counts as inactive or inconclusive;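 also: HeLa cells stably carrying EGFP split by mutant beta-globin IVS2-654 intron; per-well total GFP intensity by laser scanning cytometry after 2-day treatment; % of control where 0% means no effect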). In outline:
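Readout: per-well total peak green fluorescence (488 nm ex, 500–520 nm em) from objects 5–250 µm, reflecting correct splicing of an EGFP-654 reporter. Compounds were applied for 2 days at 37 °C to overnight-plated HeLa EGFP-654 cells; controls were DMSO and 500 nM IVS2-654 PNA.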

Assay [14] in a line: Confirmation and Secondary Assay for Modulators of Hemoglobin Beta Chain Splicing at IVS2 705 locus (AID 930; active = well fitted curve in the direction sought with a large enough effect; an effect the other way counts as inactive or inconclusive;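 also: HeLa cells stably expressing the EGFP-705 splicing reporter; % of control where 0% means no effect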). In outline:
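HeLa cells stably carrying EGFP interrupted by mutant beta-globin IVS2-705 intron (CMV-driven) were seeded at 500 cells/well, treated next day with compound for 2 days at 37C; corrected splicing restores EGFP, read as total peak GFP intensity per well.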

Assay [15] is described as follows: qHTS Assay for Identification of Small Molecule Agonists for Hypoxia Response Element Signaling Pathway (AID 914; active = well fitted activation curve with a large enough effect in the signal ratio, with a control signal flat, not every such curve was filed as active; the % refers to the signal ratio; also: % of control where 0% means no effect). As to conditions: ME-180 (cervical carcinoma) HRE-bla reporter, beta-lactamase ratio, CoCl2, 17 h; activation: active compounds read high. The procedure, abridged:
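ME-180 cells carrying an HRE-driven beta-lactamase reporter were treated with compounds in a titration series plus an EC50 level of CoCl2 for 17 h at 37 degrees Celsius; CCF4 readout as the 460nm/530nm ratio gave AC50 values.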

A number with no mark means an inactive call. Records with an inconclusive call do not appear. Active and inactive are the calls of the source. Unless noted, calls follow the shape of the dose curve; as a rule, active = well fitted curve in either direction with a large enough effect (not every such curve was filed as active); inconclusive = small, poorly fitted or top-dose-only effect, or another doubt; inactive = flat fitted curve, though single readings scatter. Bounds are passed on as bounds.

Chain of Alpha-galactosidase A (Homo sapiens) (P06280 whole entry, looked up): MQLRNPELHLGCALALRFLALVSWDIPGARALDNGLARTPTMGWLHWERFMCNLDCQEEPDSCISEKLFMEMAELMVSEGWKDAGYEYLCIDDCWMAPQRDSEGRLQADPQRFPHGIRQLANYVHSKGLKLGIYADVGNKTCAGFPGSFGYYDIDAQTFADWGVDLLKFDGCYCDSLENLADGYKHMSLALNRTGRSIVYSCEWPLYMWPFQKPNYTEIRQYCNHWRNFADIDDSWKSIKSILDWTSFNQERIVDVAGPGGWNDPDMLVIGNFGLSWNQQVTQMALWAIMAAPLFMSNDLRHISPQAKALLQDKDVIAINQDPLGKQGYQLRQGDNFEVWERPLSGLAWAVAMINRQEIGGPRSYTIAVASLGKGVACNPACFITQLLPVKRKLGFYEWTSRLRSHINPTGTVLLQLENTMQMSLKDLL
Chain of 3',5'-cyclic-AMP phosphodiesterase 4B (Homo sapiens) (Q07343 whole entry, looked up): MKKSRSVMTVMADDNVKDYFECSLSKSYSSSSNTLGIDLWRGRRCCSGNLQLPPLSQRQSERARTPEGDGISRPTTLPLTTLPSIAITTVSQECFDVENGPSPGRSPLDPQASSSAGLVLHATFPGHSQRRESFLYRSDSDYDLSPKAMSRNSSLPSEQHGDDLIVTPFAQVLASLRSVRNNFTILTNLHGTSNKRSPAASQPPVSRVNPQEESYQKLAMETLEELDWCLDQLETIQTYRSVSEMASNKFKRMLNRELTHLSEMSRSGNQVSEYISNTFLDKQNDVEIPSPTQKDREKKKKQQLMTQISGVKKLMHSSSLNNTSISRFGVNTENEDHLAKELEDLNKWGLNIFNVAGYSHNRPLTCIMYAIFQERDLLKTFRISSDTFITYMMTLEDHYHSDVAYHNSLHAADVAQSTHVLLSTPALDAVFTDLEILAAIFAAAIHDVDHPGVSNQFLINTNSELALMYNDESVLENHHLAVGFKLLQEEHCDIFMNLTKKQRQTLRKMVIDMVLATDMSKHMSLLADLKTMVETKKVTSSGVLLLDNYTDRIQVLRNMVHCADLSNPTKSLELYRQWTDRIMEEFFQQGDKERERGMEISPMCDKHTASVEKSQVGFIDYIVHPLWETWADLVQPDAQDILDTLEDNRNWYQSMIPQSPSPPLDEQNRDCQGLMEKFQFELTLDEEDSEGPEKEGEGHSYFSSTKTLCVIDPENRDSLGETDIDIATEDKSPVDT
Chain of Pyruvate kinase (Leishmania mexicana) (Q27686 2-499 E452W): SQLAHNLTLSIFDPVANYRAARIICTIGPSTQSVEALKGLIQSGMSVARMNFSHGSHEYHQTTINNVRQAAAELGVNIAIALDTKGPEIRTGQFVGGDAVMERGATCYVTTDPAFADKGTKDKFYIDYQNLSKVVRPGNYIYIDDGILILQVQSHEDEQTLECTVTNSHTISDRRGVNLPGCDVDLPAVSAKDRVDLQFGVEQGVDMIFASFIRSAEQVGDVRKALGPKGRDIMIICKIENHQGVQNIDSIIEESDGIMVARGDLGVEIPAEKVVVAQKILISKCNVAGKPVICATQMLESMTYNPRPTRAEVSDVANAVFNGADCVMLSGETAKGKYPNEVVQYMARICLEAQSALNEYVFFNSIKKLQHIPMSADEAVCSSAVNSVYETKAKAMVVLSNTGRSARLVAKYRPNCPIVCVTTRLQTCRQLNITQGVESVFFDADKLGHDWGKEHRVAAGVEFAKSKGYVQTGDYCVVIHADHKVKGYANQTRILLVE
Chain of Pyruvate kinase PKM (Homo sapiens) (P14618 whole entry, looked up): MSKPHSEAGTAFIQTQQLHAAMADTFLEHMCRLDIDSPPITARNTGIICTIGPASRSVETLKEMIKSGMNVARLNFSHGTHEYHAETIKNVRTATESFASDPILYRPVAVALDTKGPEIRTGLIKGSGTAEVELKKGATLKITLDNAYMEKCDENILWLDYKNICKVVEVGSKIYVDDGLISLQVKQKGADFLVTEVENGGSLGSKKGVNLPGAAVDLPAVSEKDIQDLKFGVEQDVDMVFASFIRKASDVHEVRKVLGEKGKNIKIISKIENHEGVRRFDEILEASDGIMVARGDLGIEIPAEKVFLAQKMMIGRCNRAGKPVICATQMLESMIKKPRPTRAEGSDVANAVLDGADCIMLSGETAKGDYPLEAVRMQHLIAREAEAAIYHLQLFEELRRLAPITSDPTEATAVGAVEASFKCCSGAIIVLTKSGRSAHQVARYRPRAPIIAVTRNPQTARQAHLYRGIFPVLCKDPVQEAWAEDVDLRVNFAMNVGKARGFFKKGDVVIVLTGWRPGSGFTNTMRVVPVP
Chain of Glucocorticoid receptor (Homo sapiens) (P04150 whole entry, looked up, the tested form may be a part): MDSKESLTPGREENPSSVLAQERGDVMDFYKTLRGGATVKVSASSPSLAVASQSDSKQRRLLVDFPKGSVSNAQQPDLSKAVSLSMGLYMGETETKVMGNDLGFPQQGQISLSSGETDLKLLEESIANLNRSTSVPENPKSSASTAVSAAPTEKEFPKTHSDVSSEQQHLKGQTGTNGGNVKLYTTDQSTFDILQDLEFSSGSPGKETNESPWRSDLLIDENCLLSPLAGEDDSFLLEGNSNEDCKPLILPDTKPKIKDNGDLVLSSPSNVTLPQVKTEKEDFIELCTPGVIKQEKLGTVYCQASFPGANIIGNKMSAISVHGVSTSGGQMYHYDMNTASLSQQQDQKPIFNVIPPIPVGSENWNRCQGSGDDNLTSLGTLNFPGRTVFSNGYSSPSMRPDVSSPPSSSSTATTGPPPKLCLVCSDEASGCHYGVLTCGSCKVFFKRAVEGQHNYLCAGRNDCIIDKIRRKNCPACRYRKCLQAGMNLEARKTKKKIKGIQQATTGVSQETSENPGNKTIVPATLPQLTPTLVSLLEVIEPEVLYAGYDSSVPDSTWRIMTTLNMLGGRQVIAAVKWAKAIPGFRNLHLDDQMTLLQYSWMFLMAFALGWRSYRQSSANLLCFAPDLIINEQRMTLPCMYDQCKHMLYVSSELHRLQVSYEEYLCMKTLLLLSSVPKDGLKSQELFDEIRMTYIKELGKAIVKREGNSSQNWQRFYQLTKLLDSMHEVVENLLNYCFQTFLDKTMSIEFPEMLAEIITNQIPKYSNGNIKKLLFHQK

On to `Nc1cc(S(N)(=O)=O)ccc1SSc1ccc(S(N)(=O)=O)cc1N`, for which the activity change, negative = inhibition is 19.2% [at 7.69 µM] in assay [1], -0.508% [at 7.69 µM] in assay [2] and -4.44% [at 11.4 µM] in assay [6]. Further, the activity, negative = inhibition in [3] is -1.82% [at 7.69 µM]. Moreover, the figures for the Potency in assay [4] and in assay [5] were greater than 46 µM and greater than 9.22 µM, respectively. For the same molecule, the Potency result in [7] is “inactive”.
`N[C@H](Cc1ccc(F)cc1)C(=O)O`: the figures for the activity change, negative = inhibition in assay [1] and in [2] were 14.8% [at 38 µM] and -1.52% [at 38 µM], respectively. Further, in assay [3], the activity, negative = inhibition is -8.01% [at 38 µM]. Besides, the Potency in [4] and in assay [5] was greater than 46 µM in each case. Also, the Potency entry in assay [6], in assay [7], in [8] and in assay [9] was “inactive” in each case. The outcome in [10], in assay [11] and in assay [12] was inactive.
For `O=C(CSc1ncnc2nc[nH]c12)c1ccccc1`, the activity change, negative = inhibition in [1] was -9.01% [at 7.69 µM]; in [2], 11.7% [at 7.69 µM]; in assay [6], -0.309% [at 11.4 µM]. Moreover, the activity, negative = inhibition in assay [3] is 1.65% [at 7.69 µM]. Besides, the Potency was greater than 46 µM in [4] and greater than 9.22 µM in assay [5]. In assay [7], the Potency result was “inactive”.
Take `O=c1[nH]c2sc3c(c2c(=O)n1Cc1ccccc1)CCC3`: the results for the activity change, negative = inhibition in assay [1] and in assay [2] were -27.5% and 16.2%, respectively. Moreover, the activity, negative = inhibition in assay [3] was -5.31%. The Potency in assay [4] is greater than 20.6 µM.
As to `Nc1ccn([C@@H]2O[C@@H](CO)[C@@H](O)[C@H]2O)c(=O)n1`, the activity change, negative = inhibition in assay [1] is 10.7% [at 38 µM]; in assay [2], -7.43% [at 38 µM]. Besides, in assay [3], the activity, negative = inhibition was 19% [at 38 µM]. The Potency in [4] and in assay [5] was greater than 46 µM each time. In addition, the Potency result in assay [6], in assay [7], in assay [13], in assay [14] and in assay [9] was “inactive” throughout. For the same molecule, the outcome in [10], in [11] and in assay [12] was inactive.
Regarding `CN1C[C@H](C(=O)N[C@]2(C)O[C@]3(O)[C@H]4CCCN4C(=O)[C@H](Cc4ccccc4)N3C2=O)C[C@H]2c3cccc4[nH]cc(c34)C[C@@H]21`, the figures for the activity change, negative = inhibition in assay [1] and in assay [2] were 1.56% and -6.21%, respectively. Besides, in assay [3], the activity, negative = inhibition is -7.06%. Besides, the Potency in [4] and in [5] was greater than 20.6 µM each time. The Potency result in assay [6] and in [7] was “inactive” throughout.
Turning to `CSc1nc2[nH]c3c(c2c2nncn12)CC(C)(C)OC3`, the values for the activity change, negative = inhibition in assay [1] and in assay [2] were -4.3% and -1.24%, respectively. Moreover, in assay [3], the activity, negative = inhibition is 7.21%. Besides, the Potency in assay [4] is greater than 20.6 µM.
`NCCC[C@@](N)(C(=O)O)C(F)F`: the values for the activity change, negative = inhibition in assay [1] and in assay [2] were 6.84% [at 38 µM] and -7.76% [at 38 µM], respectively. Also, the activity, negative = inhibition in assay [3] is 2.8% [at 38 µM]. Besides, the Potency in assay [4] and in assay [5] was greater than 46 µM throughout. Moreover, the Potency result in [6], in assay [8] and in assay [9] was “inactive” in each case. The call in [10], in assay [11] and in assay [12] was inactive.
`CC(=O)N[C@H](Cc1c[nH]c2ccccc12)C(=O)O`: the activity change, negative = inhibition is 3.17% [at 7.69 µM] in [1], 4.78% [at 7.69 µM] in assay [2] and 4.22% [at 11.4 µM] in assay [6]. In addition, the activity, negative = inhibition in assay [3] was 14.4% [at 7.69 µM]. For the same molecule, the Potency in assay [4] is greater than 46 µM; in assay [5], greater than 9.22 µM. Moreover, in [7], the Potency result is “inactive”.
Take `Cn1c(=O)c2c(nc(/C=C\c3cccc(Cl)c3)n2C)n(C)c1=O`: the figures for the activity change, negative = inhibition in assay [1] and in [2] were 7.2% [at 38 µM] and -6.69% [at 38 µM], respectively. In assay [3], the activity, negative = inhibition was -14.4% [at 38 µM]. For the same molecule, the Potency in assay [4] and in [5] was greater than 46 µM each time. For the same molecule, the Potency result in [6], in assay [7], in [8] and in assay [9] was “inactive” throughout. Further, the molecule was called inactive in assay [10], in assay [11] and in [12].
Consider `CC(=O)S[C@@H]1CC2=CC(=O)CC[C@@]2(C)[C@H]2CC[C@]3(C)[C@H](CC[C@@]34CCC(=O)O4)[C@H]12`, for which the activity change, negative = inhibition in [1] is 19.8% [at 38 µM]; in assay [2], -10% [at 38 µM]. Further, the activity, negative = inhibition in assay [3] is -9.34% [at 38 µM]. The results for the Potency in assay [4] and in assay [5] were 1.4 µM (active) and greater than 46 µM, respectively. The Potency entry in assay [7], in assay [8] and in assay [9] was “inactive” in each case. The call in [10], in assay [11] and in assay [12] was inactive.
`CC(=O)O[C@@H]1C[C@]2(C)[C@H](C[C@@H](O)[C@H]3[C@@]4(C)CC[C@@H](O)[C@@H](C)[C@@H]4CC[C@@]32C)/C1=C(\CCC=C(C)C)C(=O)O`: the activity change, negative = inhibition was -14.6% [at 38 µM] in assay [1] and -0.766% [at 38 µM] in assay [2]. Besides, the activity, negative = inhibition in assay [3] was 11.2% [at 38 µM]. Also, the Potency in assay [4] and in [5] was greater than 46 µM throughout. Also, the Potency entry in assay [6], in [7], in assay [8] and in assay [9] was “inactive” throughout. Moreover, the molecule was classed as inactive in assay [10], in [11] and in assay [12].
`O=C(NC1CCCCC1)[C@H](O)[C@@H](O)C(=O)NC1CCCCC1`: the results for the activity change, negative = inhibition in [1] and in [2] were 8.04% and 0.354%, respectively. Further, in [3], the activity, negative = inhibition was 4.25%. For the same molecule, the Potency in assay [4] is greater than 20.6 µM. Besides, the activation in [15] is 12.1%.
Regarding `O=C1C2ON(c3ccccc3)C(c3cccnc3)C2C(=O)N1c1ccc(Cl)c(Cl)c1` (configuration not stated), the activity change, negative = inhibition is -4.98% in assay [1] and 16% in assay [2]. Moreover, the activity, negative = inhibition in assay [3] is -9.39%. Moreover, the Potency in [4] is greater than 20.6 µM. Further, the activation in assay [15] is 2.42%.
With `COc1ccc(CNC(=O)c2c(C)cc(=O)oc2C)cc1OC`, the activity change, negative = inhibition in [1] is 13.7%; in [2], 13.8%. The activity, negative = inhibition in assay [3] is 9.9%. In addition, in [4], the Potency was greater than 20.6 µM. Also, the activation in assay [15] is 12.6%.

For the origin of these results see PubChem BioAssay (NCATS).
